Binding signal data for one sequence are collected here from article PMC7862700, “An all-to-all approach to the identification of sequence-specific readers for epigenetic DNA modifications on cytosine”.

Holding throughout (test): DAPPL (digital affinity profiling via proximity ligation, sequencing); 10 mM Tris-HCl pH 7.5, 50 mM NaCl, 1 mM DTT, 4% glycerol, room temperature, 30 min; GST-TFs on glutathione beads, 16-mer random dsDNA library, 0.1% formaldehyde crosslink after washing; high values mean tight binding
One assay has as its target T1, FEV (Homo sapiens, UniProt Q99581 1-238).
T1 sequence: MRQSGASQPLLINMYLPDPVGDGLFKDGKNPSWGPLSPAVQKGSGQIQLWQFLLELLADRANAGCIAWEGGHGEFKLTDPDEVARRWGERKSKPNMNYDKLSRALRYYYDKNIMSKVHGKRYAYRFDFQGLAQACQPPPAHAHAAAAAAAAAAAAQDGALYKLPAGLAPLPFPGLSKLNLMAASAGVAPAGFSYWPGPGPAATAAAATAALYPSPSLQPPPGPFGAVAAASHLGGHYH
As to conditions: protein: recombinant; tags: N-terminal GST; dsDNA, one strand shown. Summed up:
(§1)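 Binding signal is each hexamer's read frequency for a factor divided by its frequency in the tag-only sample. The factors were GST-fused human transcription factors from yeast, captured on glutathione beads, DNA-barcoded and pooled with that sample. Pools were incubated with 200 nmole of a random double-stranded 16-mer DNA library in Tris/NaCl/DTT/glycerol buffer at room temperature for 30 min, then washed, crosslinked with 0.1% formaldehyde, proximity-ligated with BsaI/T4 ligase (1 h, 37 °C), PCR-amplified and sequenced on an Illumina NextSeq500.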

The target in the next assay is ETV5 (Homo sapiens, UniProt P41161 1-510). As to conditions: protein: recombinant; tags: N-terminal GST; dsDNA, one strand shown. The essentials: as §1
The target in the next assay is HSF1 (Homo sapiens, UniProt Q00613 1-529). As to conditions: protein: recombinant; tags: N-terminal GST; chain copies: 3; dsDNA, one strand shown. The essentials:
as §1

A further assay concerns the target T2, SPIC (Homo sapiens, UniProt Q8N5J4 1-248).
T2 sequence: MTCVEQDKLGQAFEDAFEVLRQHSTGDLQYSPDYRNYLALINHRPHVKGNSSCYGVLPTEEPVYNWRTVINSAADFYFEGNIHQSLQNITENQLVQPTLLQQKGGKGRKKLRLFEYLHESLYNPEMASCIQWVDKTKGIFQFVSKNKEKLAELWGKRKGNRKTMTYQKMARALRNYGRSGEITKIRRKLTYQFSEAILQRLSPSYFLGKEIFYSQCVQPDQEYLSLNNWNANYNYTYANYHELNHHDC
As to conditions: protein: recombinant; tags: N-terminal GST; dsDNA, one strand shown. The essentials: as §1

Another assay concerns the target ELF4 (Homo sapiens, UniProt Q99607 1-663). As to conditions: protein: recombinant; tags: N-terminal GST; dsDNA, one strand shown. The essentials: as §1
A further assay concerns the target T3, ELK4 (Homo sapiens, UniProt P28324-2 1-405).
T3 sequence: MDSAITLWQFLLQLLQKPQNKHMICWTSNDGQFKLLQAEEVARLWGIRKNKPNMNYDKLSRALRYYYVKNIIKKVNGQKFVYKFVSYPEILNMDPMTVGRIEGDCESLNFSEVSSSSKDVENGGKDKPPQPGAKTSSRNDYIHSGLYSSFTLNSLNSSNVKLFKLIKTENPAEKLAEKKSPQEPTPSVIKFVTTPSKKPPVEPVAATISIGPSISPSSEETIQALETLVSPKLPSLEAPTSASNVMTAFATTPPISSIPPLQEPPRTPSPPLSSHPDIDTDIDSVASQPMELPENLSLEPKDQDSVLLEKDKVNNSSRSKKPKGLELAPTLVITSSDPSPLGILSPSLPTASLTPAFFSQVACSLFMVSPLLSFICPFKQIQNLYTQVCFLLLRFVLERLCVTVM
The following applies: protein: recombinant; tags: N-terminal GST; dsDNA, one strand shown. The essentials:
as §1

A further assay addresses T4, ETV2 (Homo sapiens, UniProt O00321 1-342).
T4 sequence: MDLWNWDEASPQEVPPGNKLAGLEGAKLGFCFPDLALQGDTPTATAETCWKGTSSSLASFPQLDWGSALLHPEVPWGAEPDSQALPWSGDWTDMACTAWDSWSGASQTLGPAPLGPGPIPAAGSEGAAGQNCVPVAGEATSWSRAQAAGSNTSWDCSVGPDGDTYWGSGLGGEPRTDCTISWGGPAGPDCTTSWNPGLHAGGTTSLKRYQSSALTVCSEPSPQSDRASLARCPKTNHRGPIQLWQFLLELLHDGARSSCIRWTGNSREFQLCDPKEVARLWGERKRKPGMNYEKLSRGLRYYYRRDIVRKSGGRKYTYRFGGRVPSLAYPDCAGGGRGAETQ
As to conditions: protein: recombinant; tags: N-terminal GST; dsDNA, one strand shown. Summed up:
as §1

The target of another assay is T5, ELF3 (Homo sapiens, UniProt P78545 1-371).
T5 sequence: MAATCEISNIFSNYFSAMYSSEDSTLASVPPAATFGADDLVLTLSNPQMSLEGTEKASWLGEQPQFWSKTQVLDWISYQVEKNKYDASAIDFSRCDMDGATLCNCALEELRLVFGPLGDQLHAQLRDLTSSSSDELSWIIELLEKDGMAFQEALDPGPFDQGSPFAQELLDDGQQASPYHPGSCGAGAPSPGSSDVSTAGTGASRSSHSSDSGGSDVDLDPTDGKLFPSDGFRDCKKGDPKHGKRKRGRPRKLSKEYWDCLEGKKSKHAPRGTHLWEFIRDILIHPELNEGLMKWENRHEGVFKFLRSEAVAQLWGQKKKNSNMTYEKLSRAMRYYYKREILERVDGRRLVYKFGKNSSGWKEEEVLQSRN
The following applies: protein: recombinant; tags: N-terminal GST; dsDNA, one strand shown. Summed up:
as §1

In the next assay the target is CRX (Homo sapiens, UniProt O43186 1-299). As to conditions: protein: recombinant; tags: N-terminal GST; dsDNA, one strand shown. Summed up:
as §1

The next assay has as its target ETV1 (Homo sapiens, UniProt P50549 1-477). As to conditions: protein: recombinant; tags: N-terminal GST; dsDNA, one strand shown. The essentials:
as §1

The next assay deals with T6, ERF (Homo sapiens, UniProt P50548 1-548).
T6 sequence: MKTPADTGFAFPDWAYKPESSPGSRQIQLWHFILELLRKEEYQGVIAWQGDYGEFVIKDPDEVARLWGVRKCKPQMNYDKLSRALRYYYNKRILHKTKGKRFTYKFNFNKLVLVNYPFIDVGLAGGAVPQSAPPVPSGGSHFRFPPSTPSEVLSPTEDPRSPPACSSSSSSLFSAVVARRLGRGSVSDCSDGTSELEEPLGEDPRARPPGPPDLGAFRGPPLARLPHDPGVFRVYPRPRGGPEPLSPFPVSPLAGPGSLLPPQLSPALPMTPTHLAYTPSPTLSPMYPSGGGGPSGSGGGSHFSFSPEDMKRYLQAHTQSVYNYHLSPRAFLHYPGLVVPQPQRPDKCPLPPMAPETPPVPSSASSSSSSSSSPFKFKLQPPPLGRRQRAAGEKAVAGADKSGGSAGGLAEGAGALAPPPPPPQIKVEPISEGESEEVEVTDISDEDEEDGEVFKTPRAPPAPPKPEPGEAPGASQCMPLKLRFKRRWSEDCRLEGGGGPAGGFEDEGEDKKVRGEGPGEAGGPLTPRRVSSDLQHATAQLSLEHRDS
As to conditions: protein: recombinant; tags: N-terminal GST; dsDNA, one strand shown. Summed up:
as §1

The next assay deals with T7, ETV3L (Homo sapiens, UniProt Q6ZN32 1-361).
T7 sequence: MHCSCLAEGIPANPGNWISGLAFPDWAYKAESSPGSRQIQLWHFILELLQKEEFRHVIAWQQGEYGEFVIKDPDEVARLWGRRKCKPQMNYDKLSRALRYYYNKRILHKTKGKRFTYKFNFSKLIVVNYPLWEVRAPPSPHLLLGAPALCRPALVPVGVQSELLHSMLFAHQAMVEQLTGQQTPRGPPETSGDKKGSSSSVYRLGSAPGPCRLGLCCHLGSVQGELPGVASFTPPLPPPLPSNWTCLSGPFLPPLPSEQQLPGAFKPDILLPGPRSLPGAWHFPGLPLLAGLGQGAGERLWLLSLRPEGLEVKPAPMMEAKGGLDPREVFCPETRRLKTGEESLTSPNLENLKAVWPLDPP
As to conditions: protein: recombinant; tags: N-terminal GST; dsDNA, one strand shown. Summed up: as §1

A further assay concerns the target T8, ETS2 (Homo sapiens, UniProt P15036 1-469).
T8 sequence: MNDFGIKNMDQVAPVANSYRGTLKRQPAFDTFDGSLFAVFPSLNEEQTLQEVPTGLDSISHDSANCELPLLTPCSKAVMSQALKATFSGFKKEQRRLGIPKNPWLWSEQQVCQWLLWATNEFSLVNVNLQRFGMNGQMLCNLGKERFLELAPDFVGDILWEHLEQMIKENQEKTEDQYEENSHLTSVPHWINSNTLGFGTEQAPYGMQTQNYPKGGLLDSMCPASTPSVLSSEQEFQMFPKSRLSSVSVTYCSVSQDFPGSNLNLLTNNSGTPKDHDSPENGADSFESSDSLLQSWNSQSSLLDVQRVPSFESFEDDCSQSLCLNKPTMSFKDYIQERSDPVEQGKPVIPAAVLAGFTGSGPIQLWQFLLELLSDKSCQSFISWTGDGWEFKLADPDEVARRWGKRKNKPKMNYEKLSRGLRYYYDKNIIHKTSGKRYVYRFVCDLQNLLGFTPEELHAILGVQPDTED
The following applies: protein: recombinant; tags: N-terminal GST; dsDNA, one strand shown. The essentials: as §1

The next assay has as its target T9, SPDEF (Homo sapiens, UniProt O95238 1-335).
T9 sequence: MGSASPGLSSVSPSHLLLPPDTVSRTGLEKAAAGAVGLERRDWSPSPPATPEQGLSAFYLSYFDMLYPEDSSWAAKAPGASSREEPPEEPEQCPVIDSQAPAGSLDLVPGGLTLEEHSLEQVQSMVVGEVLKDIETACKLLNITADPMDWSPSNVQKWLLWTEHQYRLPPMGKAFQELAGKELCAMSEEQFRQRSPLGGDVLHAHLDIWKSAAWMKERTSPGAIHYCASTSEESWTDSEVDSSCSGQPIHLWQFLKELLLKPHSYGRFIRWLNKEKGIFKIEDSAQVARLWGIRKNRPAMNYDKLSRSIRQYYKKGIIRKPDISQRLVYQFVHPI
As to conditions: protein: recombinant; tags: N-terminal GST; dsDNA, one strand shown. Summed up:
as §1

The target in another assay is T10, ETV7 (Homo sapiens, UniProt Q9Y603 1-341).
T10 sequence: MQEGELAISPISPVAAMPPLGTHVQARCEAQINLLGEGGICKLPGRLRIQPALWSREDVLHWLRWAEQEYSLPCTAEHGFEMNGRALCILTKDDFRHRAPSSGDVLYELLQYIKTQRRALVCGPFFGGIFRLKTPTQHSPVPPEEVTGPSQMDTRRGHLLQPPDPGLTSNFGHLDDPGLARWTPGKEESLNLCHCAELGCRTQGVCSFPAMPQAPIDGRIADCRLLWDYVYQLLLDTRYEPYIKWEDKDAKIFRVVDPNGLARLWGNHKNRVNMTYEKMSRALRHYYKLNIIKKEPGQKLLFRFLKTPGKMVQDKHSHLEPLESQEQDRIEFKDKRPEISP
The following applies: protein: recombinant; tags: N-terminal GST; dsDNA, one strand shown. The essentials: as §1

For another assay, the target named is T11, ELF5 (Homo sapiens, UniProt Q9UKW6-2 1-255).
T11 sequence: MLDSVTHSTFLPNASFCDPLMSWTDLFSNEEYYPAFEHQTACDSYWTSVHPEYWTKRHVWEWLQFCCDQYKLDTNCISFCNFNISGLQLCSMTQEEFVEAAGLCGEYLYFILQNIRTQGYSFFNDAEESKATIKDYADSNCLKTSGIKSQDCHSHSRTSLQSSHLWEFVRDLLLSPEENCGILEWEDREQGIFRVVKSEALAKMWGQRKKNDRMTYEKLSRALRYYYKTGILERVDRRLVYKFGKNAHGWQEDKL
As to conditions: protein: recombinant; tags: N-terminal GST; dsDNA, one strand shown. The essentials:
as §1

In another assay the target is T12, ETV3 (Homo sapiens, UniProt P41162-2 1-143).
T12 sequence: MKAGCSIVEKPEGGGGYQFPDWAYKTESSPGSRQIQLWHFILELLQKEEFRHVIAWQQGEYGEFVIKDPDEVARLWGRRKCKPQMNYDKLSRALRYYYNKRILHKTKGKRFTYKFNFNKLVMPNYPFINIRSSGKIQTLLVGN
As to conditions: protein: recombinant; tags: N-terminal GST; dsDNA, one strand shown. Summed up:
as §1

A further assay deals with ETV6 (Homo sapiens, UniProt P41212 1-452). As to conditions: protein: recombinant; tags: N-terminal GST; dsDNA, one strand shown. The essentials: as §1
Chain of ETV6 (P41212 whole entry): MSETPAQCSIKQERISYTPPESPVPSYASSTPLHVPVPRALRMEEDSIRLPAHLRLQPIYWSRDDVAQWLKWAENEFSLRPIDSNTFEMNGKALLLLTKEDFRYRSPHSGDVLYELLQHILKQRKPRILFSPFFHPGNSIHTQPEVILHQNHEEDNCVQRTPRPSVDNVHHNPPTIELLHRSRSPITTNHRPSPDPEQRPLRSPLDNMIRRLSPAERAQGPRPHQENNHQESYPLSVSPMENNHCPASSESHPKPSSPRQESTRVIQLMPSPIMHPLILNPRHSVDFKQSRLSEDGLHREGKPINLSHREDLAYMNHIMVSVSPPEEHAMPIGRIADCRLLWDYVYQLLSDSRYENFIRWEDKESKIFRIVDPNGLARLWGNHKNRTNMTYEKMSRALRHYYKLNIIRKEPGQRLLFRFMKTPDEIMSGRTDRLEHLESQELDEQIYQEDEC

Chain of HSF1 (Q00613 whole entry): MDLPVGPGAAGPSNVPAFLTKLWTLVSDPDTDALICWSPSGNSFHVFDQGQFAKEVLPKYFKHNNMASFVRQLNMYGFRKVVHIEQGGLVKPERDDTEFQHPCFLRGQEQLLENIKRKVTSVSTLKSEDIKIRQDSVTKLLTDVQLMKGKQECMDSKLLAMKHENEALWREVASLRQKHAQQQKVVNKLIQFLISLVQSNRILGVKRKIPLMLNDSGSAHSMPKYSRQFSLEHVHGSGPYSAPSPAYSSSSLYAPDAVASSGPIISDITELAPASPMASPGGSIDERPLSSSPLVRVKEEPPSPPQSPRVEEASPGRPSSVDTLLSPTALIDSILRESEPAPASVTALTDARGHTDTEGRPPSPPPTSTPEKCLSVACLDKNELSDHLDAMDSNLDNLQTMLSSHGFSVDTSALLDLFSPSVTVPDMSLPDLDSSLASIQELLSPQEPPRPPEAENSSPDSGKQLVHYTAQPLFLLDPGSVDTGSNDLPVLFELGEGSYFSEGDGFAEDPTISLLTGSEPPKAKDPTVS
Chain of ELF4 (Q99607 whole entry): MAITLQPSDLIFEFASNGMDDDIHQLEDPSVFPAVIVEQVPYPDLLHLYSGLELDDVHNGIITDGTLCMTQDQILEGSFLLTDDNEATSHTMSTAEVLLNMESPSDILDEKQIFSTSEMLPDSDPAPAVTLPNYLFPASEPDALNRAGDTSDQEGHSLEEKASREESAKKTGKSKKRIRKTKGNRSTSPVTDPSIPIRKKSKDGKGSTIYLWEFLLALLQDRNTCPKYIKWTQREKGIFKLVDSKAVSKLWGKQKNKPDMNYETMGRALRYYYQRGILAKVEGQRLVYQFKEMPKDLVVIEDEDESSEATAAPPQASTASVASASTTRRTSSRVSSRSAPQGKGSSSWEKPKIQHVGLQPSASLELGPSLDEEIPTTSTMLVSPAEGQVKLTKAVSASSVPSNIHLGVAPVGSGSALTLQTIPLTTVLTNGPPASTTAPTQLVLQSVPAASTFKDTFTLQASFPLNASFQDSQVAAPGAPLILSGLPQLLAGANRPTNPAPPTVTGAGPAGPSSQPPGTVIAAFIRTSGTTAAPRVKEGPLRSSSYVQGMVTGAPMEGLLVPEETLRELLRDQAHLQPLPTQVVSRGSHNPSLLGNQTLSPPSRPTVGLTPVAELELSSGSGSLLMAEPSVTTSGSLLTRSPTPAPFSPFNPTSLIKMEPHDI
Chain of ETV1 (P50549 whole entry): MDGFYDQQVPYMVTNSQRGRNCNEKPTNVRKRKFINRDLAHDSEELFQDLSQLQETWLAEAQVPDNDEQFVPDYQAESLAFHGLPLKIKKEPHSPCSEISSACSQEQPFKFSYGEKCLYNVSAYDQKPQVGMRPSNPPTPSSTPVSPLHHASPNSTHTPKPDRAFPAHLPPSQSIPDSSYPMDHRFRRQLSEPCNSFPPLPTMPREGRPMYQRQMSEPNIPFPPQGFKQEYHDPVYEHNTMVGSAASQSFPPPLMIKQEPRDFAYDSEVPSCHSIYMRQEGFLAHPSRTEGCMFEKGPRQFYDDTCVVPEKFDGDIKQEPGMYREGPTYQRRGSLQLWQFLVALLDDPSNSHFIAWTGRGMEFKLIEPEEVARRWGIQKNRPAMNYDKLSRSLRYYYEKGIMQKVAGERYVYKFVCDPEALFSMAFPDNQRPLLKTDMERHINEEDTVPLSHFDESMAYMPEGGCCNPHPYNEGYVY
Chain of CRX (O43186 whole entry): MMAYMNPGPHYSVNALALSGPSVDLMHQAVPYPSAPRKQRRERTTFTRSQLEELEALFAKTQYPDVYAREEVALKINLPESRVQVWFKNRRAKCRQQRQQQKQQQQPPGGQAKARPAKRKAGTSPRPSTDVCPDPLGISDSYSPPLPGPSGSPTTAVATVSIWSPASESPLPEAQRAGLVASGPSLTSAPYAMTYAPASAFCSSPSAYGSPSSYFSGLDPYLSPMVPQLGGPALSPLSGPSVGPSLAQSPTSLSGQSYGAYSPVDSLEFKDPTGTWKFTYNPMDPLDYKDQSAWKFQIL
Chain of ETV5 (P41161 whole entry): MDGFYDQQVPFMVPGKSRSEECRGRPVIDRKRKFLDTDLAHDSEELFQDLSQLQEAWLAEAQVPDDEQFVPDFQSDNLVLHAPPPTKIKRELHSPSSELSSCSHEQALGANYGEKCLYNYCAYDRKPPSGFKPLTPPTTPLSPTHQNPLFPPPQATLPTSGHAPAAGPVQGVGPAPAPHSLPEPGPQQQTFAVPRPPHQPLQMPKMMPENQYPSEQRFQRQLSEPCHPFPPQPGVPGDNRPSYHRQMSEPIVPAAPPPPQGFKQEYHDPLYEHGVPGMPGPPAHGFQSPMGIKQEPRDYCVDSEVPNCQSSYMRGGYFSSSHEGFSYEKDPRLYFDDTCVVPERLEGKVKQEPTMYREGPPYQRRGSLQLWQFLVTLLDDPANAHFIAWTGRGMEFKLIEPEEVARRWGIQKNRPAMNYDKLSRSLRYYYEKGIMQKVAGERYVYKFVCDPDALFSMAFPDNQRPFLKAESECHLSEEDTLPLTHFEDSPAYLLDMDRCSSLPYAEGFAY

On to GCTTCT, for which the binding signal with FEV was 1.41 fold enrichment (6-mer frequency, TF over GST control); with ETV5, 1.57 fold enrichment (6-mer frequency, TF over GST control); in the assay with HSF1, 2.32 fold enrichment (6-mer frequency, TF over GST control); with SPIC, 1.48 fold enrichment (6-mer frequency, TF over GST control); with ELF4, 1.6 fold enrichment (6-mer frequency, TF over GST control); with ELK4, 1.4 fold enrichment (6-mer frequency, TF over GST control). Besides, the binding signal in the assay with ETV2 was 1.46 fold enrichment (6-mer frequency, TF over GST control); in the assay with ELF3, 1.25 fold enrichment (6-mer frequency, TF over GST control); with CRX, 1.81 fold enrichment (6-mer frequency, TF over GST control); in the assay with ETV1, 1.42 fold enrichment (6-mer frequency, TF over GST control); in the assay with ERF, 1.64 fold enrichment (6-mer frequency, TF over GST control); in the assay with ETV3L, 1.37 fold enrichment (6-mer frequency, TF over GST control). For the same sequence, the binding signal with ETS2 is 1.5 fold enrichment (6-mer frequency, TF over GST control); in the assay with SPDEF it was 1.34 fold enrichment (6-mer frequency, TF over GST control); in the assay with ETV7 it was 1.43 fold enrichment (6-mer frequency, TF over GST control); with ELF5 it was 1.56 fold enrichment (6-mer frequency, TF over GST control); with ETV3, 1.4 fold enrichment (6-mer frequency, TF over GST control); with ETV6, 1.45 fold enrichment (6-mer frequency, TF over GST control).
